# In PubChem BioAssay (NCATS):
# “And” between values parts separate entries of the source, which are not always exact repeats. Equal values may be shown once. Inconclusive results are not listed. Where a call stands in place of a potency, no number is given. The source made the active and inactive calls. The call rests on the fitted dose curve.
# Legend:
# [1] = Cytotoxicity counterscreen for inhibitors of SARS-CoV-2 cell entry (AID 1645845); settings: outcome: dose series up to 57.1 µM unless noted; further: nearly all actives have a fitted effect of over 50% in size
# Summary of the method: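 48 h compound treatment (after 1 h preincubation), HEK293-ACE2 cells, 37 C/5% CO2; ATP luminescence endpoint; normalized to cell wells and media blanks.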
# [2] = Primary qHTS to identify inhibitors of SARS-CoV-2 cell entry (AID 1645846); settings: SARS-CoV-2 pseudovirus cell entry assay, luminescence; activity change, negative = inhibition: at 57.1 µM (top of the series) unless noted; further: nearly all actives have a fitted effect of over 45% in size
# Summary of the method: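 Entry measured by luciferase signal 48 h after adding SARS-CoV-2-S pseudotyped MLV particles to HEK293-ACE2 cells preincubated 1 h with compounds. Normalisation: bald particles and spike particles.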
# Potency means the concentration at half of the fitted maximal effect.
structure (smiles),measurement,setting,value
COc1cccc(Nc2ncnn3ccc(CN4CC[C@@H](N)[C@H](O)C4)c23)c1,Potency,[1],inactive
same,Potency,[2],inactive
CN[C@@H](C)C(=O)N[C@@H]1C(=O)N(Cc2c(C)ccc3ccccc23)c2ccc(C#N)cc2N(C(C)=O)[C@H]1C,Potency,[1],inactive
same,Potency,[2],inactive
O=C(NNc1ccccc1)c1ccncc1,Potency,[1],inactive
same,"activity change, negative = inhibition",[2],-19.4%
C[C@H](Nc1nc(N[C@H](C)C(F)(F)F)nc(-c2cccc(Cl)n2)n1)C(F)(F)F,Potency,[1],inactive
same,"activity change, negative = inhibition",[2],-8.78%
O=C1OC2(CCC(C(=O)Nc3ccn(-c4ccccc4F)n3)CC2)c2cnccc21 (stereo not given),Potency,[1],inactive
same,Potency,[2],inactive
O=C(Nc1ccc(-c2ccnc(Nc3ccc(N4CCOCC4)cc3)n2)cc1)C1CCCN1 (stereo not given),Potency,[1],inactive
same,"activity change, negative = inhibition",[2],-3.33%
CC1=NN(c2ccc(C(=O)O)cc2)C(=O)/C1=C/c1ccc(-c2cc(C)c(C)cc2[N+](=O)[O-])o1,Potency,[1],inactive
same,Potency,[2],inactive
COc1ccc(C(=O)N2CCN(C(=O)/C=C/c3ccc(Br)cc3)CC2)cc1,Potency,[1],inactive
same,"activity change, negative = inhibition",[2],-2.12%
CC(C)Oc1ccc(-c2nn([C@@H](C)c3oc4ccc(F)cc4c(=O)c3-c3cccc(F)c3)c3ncnc(N)c23)cc1F,Potency,[1],inactive
same,"activity change, negative = inhibition",[2],-16.7%
O=C(NC[C@H](O)CN1CCc2ccccc2C1)c1ccnc(NC2CCC2)c1,Potency,[1],inactive
same,"activity change, negative = inhibition",[2],4.47%
OC(c1ccc(-c2ccc(CN3CCN(Cc4ccncc4)CC3)cc2)c(F)c1)(C(F)(F)F)C(F)(F)F,Potency,[1],inactive
same,Potency,[2],inactive
O=C(O)CNC(=O)c1ncc(-c2cccc(Cl)c2)cc1O,Potency,[1],inactive
same,Potency,[2],inactive
CN1CCN(C(=O)c2ccc(-c3ccc4c(C=O)c(O)ccc4c3)s2)CC1,Potency,[1],inactive
same,Potency,[2],inactive
Cc1ccc(NC(=O)[C@H]2CCCN(C(=O)c3c(C)cccc3F)[C@H]2c2ccc(NC3CCCC3)cc2)cc1C(F)(F)F,Potency,[1],inactive
same,"activity change, negative = inhibition",[2],-27.6%
CC(C)(C)C(=O)N1N=CC[C@H]1c1ccccc1,Potency,[1],inactive
same,"activity change, negative = inhibition",[2],-3.46%
COc1cc2c3c(n(CCCNCCO)c(=O)c2cc1OC)-c1cc2c(cc1C3=O)OCO2,Potency,[1],7.94 µM (active)
same,"activity change, negative = inhibition",[2],-96.5%
C=CC(=O)Nc1cc(N2CCN(CC)CC2)ccc1Nc1cc(N(C)C(=O)Nc2c(Cl)c(OC)cc(OC)c2Cl)ncn1,Potency,[1],inactive
same,"activity change, negative = inhibition",[2],-6.15%
Cc1cn(CCN2CCN(c3ccccc3-c3cc(C#N)cc(C(=O)NCCCN4CCCC4)c3)CC2)c2ccccc12,Potency,[1],35.5 µM (active)
same,Potency,[2],17.8 µM (active)
C#Cc1cccc(Nc2ncnc3cc4c(cc23)OCCOCCOCCO4)c1,Potency,[1],inactive
same,"activity change, negative = inhibition",[2],-13.8%
Cc1c(-c2cnccn2)ssc1=S,Potency,[1],inactive
same,"activity change, negative = inhibition",[2],3.56%
COc1cc2nccc(Oc3ccc(NC(=O)c4cn(C(C)C)c(=O)n(-c5ccc(F)cc5)c4=O)cc3F)c2cc1OC,Potency,[1],inactive
same,Potency,[2],inactive
COc1nc(N)nc2c1ncn2C1OC(CO)C(O)C1O (stereo not given),Potency,[1],inactive
same,"activity change, negative = inhibition",[2],1.29%
CN1C(N)=N[C@](C)(c2cc(NC(=O)c3ccc(F)cn3)ccc2F)CS1(=O)=O,Potency,[1],inactive
same,"activity change, negative = inhibition",[2],-0.893%
C[C@H]1CN(C2COC2)CCN1c1ccc(Nc2cc(-c3ccnc(N4CCn5c(cc6c5CC(C)(C)C6)C4=O)c3CO)cn(C)c2=O)nc1,Potency,[1],inactive
same,"activity change, negative = inhibition",[2],-10.4%
CC1=C(c2ccc(O)cc2)[C@H](c2ccc(OCCN3CCCCC3)cc2)Oc2cc(O)ccc21,Potency,[1],inactive
same,"activity change, negative = inhibition",[2],-47.4%
Clc1cccc(-c2ccc(-c3nnc(CCCc4ccc5cccnc5n4)o3)cc2)c1,Potency,[1],inactive
same,Potency,[2],inactive
C[C@]12CCCN1CC1=NNC(=O)c3cc(F)cc4[nH]c2c1c34,Potency,[1],inactive
same,"activity change, negative = inhibition",[2],-15.3%
O=C(/C=C/c1ccc2ccc(C(F)(F)F)cc2n1)c1ccncc1,Potency,[1],inactive
same,"activity change, negative = inhibition",[2],-5.32%
O=C(O)c1cnn(-c2nc3cc(OC(F)(F)F)c(Cl)cc3[nH]2)c1,Potency,[1],inactive
same,Potency,[2],inactive
CC[C@H]1OC(=O)[C@H](C)[C@@H](O[C@H]2C[C@@](C)(OC)[C@@H](O)[C@H](C)O2)[C@H](C)[C@@H](O[C@@H]2O[C@H](C)C[C@H](N(C)C)[C@H]2O)[C@](C)(O)C[C@@H](C)C(=O)[C@H](C)[C@@H](O)[C@]1(C)O,Potency,[1],inactive
same,Potency,[2],inactive
CCO[C@@H]1OC(=O)C[C@@H]1NC(=O)[C@@H]1CCCN2C(=O)CC[C@H](NC(=O)c3nccc4ccccc34)C(=O)N12,Potency,[1],inactive
same,"activity change, negative = inhibition",[2],-4.46%
CC(C)(O)CC[C@@H](O)[C@](C)(O)[C@H]1CC[C@@]2(O)C3=CC(=O)[C@@H]4C[C@@H](O)[C@@H](O)C[C@]4(C)[C@H]3CC[C@]12C,Potency,[1],inactive
same,"activity change, negative = inhibition",[2],-22.8%
CC(C)S(=O)(=O)c1ccc2nccc(Nc3ccc4scnc4c3)c2c1,Potency,[1],inactive
same,"activity change, negative = inhibition",[2],-14.4%
CCc1cc2c(c(OCC(F)(F)F)c(C(=O)NC3CCN(C(=O)CO)CC3)n2C)c(=O)n1CC(=O)c1ccccc1,Potency,[1],inactive
same,"activity change, negative = inhibition",[2],-53.6%
COc1cccc(-c2c(C)n(Cc3c(F)cccc3C(F)(F)F)c(=O)n(C[C@H](NCCCC(=O)O)c3ccccc3)c2=O)c1F,Potency,[1],inactive
same,"activity change, negative = inhibition",[2],-17.5% and -28.9%
COc1cc2c(cc1OCCCN1CCCC1)N=C(N)C21CCC1,Potency,[1],inactive
same,"activity change, negative = inhibition",[2],-8.97%
Cc1cc(O[C@@H](CCC(F)(F)F)c2ccc(C(=O)NCCC(=O)O)cc2)cc(C)c1-c1ccc(C(C)(C)C)cc1,Potency,[1],inactive
same,"activity change, negative = inhibition",[2],-0.0119%
O=C(/C=C\n1cnc(-c2cc(C(F)(F)F)cc(C(F)(F)F)c2)n1)NNc1ccccn1,Potency,[1],2.51 µM (active)
same,Potency,[2],3.16 µM (active)
COCCNc1cc(NC(=O)N2CCCc3cc(CN4CCN(C)CC4=O)c(C=O)nc32)ncc1C#N,"activity change, negative = cytotoxicity",[1],2.9% [at 11.3 µM] (inactive)
same,"activity change, negative = inhibition",[2],-9.55% [at 11.3 µM]
Cn1cc(-c2ccc(F)c(C(F)(F)F)c2)nc1C1CCN(c2ncnc3[nH]ncc23)CC1,Potency,[1],inactive
same,Potency,[2],inactive
CC(Nc1ncnc2nc[nH]c12)c1cc2cccc(Cl)c2c(=O)n1-c1ccccc1 (stereo not given),Potency,[1],inactive
same,"activity change, negative = inhibition",[2],-36.2%
CC(=NNC(=O)c1cccc(S(=O)(=O)N2CCOCC2)c1)c1cc(Cl)ccc1O,Potency,[1],inactive
same,"activity change, negative = inhibition",[2],-7.45%
N#Cc1ccnc(N2C(=O)CC[C@H]2C(=O)N(c2cncc(F)c2)C(C(=O)NC2CC(F)(F)C2)c2ccccc2Cl)c1 (stereo not given in full),Potency,[1],inactive
same,"activity change, negative = inhibition",[2],-25.5%
CN1C(=O)[C@@H](NC(=O)c2n[nH]c(Cc3ccccc3)n2)COc2ccccc21,Potency,[1],inactive
same,Potency,[2],inactive
COC(=O)/C=C/C(=O)OC,Potency,[1],inactive
same,"activity change, negative = inhibition",[2],-4.67%
Cc1[nH]cnc1CN1CCN(C(=O)N[C@@H](CC(C)C)C(=O)O)[C@@H](Cc2ccccc2)C1=O,Potency,[1],inactive
same,"activity change, negative = inhibition",[2],3.22%
CC1c2cccc(O)c2C(O)=C2C(=O)C3(O)C(O)=C(C(N)=O)C(=O)C(N(C)C)C3C(O)C21 (stereo not given),Potency,[1],inactive
same,"activity change, negative = inhibition",[2],-15.9%
O=C(O)CCNc1cc(N2CCc3ccccc3CC2)nc(-c2cccnc2)n1,Potency,[1],inactive
same,Potency,[2],inactive
Cc1nc2cccc(N)c2c(=O)n1C1CCC(=O)NC1=O (stereo not given),Potency,[1],inactive
same,"activity change, negative = inhibition",[2],-12.7%
NS(=O)(=O)Oc1ccc2c3c(c(=O)oc2c1)CCCCC3,Potency,[1],inactive
same,Potency,[2],inactive
COc1cc([C@@H](CC(=O)O)c2ccc(C)c(CN3C[C@@H](C)Oc4ccccc4S3(=O)=O)c2)cc2nnn(C)c12,Potency,[1],inactive
same,"activity change, negative = inhibition",[2],2.13%
CC(/C=C/[C@@H]1C[C@]1(C)c1ccc2c(c1)C(C)(C)CCC2(C)C)=C\C(=O)O,Potency,[1],inactive
same,"activity change, negative = inhibition",[2],-10.9%
CCCCNc1ncc2c(-c3ccc(F)cc3)nn(CC3CCC(N)CC3)c2n1 (stereo not given),Potency,[1],inactive
same,Potency,[2],10 µM (active)
Nc1nc(OCc2cc(Br)cs2)c2[nH]cnc2n1,Potency,[1],inactive
same,Potency,[2],inactive
CC(C)c1c(-c2ccccc2)nc2c(C#N)c[nH]n2c1=O,Potency,[1],inactive
same,Potency,[2],inactive
CN(C)C(N)=NC(=N)N,outcome,[1],inactive [setting not given]
same,outcome,[2],inactive [setting not given]
CC(C)(c1ccc(OCC(O)CO)cc1)c1ccc(OCC(O)CCl)cc1 (stereo not given),Potency,[1],inactive
same,"activity change, negative = inhibition",[2],-34.4%
CCc1cc(/C(C)=N/OCc2ccc(C3CCCCC3)c(C(F)(F)F)c2)ccc1CN1CC(C(=O)O)C1,Potency,[1],inactive
same,Potency,[2],inactive
Cn1cc(-c2cnc3ccc4ccc(CS(=O)(=O)NCc5ccccn5)cc4c(=O)c3c2)cn1,Potency,[1],inactive
same,"activity change, negative = inhibition",[2],-59.2%
C=CC(=O)N1CCC(CNc2ncnc(N)c2-c2ccc(Oc3ccccc3)cc2)CC1,Potency,[1],inactive
same,"activity change, negative = inhibition",[2],-20.9%
